Source: PubChem BioAssay
Values joined by “and” are separate entries in the source; they are usually repeats but may differ in a detail not shown here. Equal entries are not always repeated.

These compounds were tested against Luciferin 4-monooxygenase (Photinus pyralis) (UniProt P08659) (assay: inhibition of purified Photinus pyralis luciferase – biochemical, luminescence, purified enzyme, 2006 set, primary screen (AID 1141;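 further: cell-free assay with purified firefly luciferase at 100 ng per well in PBS; test concentration not given here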)). Settings: purified firefly luciferase, SteadyGlo luminescence, 30 min; higher = more signal, called active from +8 up or from −8 down.
Sequence of Luciferin 4-monooxygenase (Photinus pyralis) (P08659 whole entry, looked up): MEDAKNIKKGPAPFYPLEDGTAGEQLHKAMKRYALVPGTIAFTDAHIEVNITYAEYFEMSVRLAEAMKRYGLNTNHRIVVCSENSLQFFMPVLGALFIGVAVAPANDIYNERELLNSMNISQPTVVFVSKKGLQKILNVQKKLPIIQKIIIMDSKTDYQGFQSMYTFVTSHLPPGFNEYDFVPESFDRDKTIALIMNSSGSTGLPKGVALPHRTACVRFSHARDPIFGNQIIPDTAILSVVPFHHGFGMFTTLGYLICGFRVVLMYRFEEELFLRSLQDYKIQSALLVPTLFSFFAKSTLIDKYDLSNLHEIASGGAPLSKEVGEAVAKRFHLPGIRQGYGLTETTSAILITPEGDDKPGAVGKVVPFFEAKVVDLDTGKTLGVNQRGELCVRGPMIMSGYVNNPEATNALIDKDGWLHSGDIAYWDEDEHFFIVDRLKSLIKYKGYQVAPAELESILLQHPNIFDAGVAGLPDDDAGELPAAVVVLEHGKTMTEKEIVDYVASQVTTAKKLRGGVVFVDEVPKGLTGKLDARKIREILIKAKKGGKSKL

z-score, inactive:
CC(CO)N1C(=O)[C@@H]2C3C(=O)OCCC=C[C@H]3OC23C=CCN(c2ccc(Cl)cc2)C(=O)[C@@H]13 (stereo partly drawn) -0.593 and -0.731
CC(C)[Si]1(C(C)C)OCc2cc(CCCc3cc4c(c(CCc5ccccc5)n3)[Si](C(C)C)(C(C)C)OC4)nc(CCc3ccccc3)c21 -1.11 and 0.714
C=CCN(Cc1ccccc1)C(=O)C1N(CCOCCO)C(=O)C2C(C(=O)O)C3C=CC21O3 (stereo not drawn) -0.582 and 1.28
C[N+](C)(C)CCCCCCNC(=O)[C@H]1C[C@H]2C(=O)N[C@@H](CCCC[N+](C)(C)C)C(=O)N2[C@H]1c1cccc(OCCO)c1 -0.0709 and 0.15
CCCCCN1CC=CC23O[C@@H]4C=CCCOC(=O)C4[C@H]2C(=O)N(C(C)CO)[C@@H]3C1=O (stereo partly drawn) 0.328 and 0.283
O=C1[C@H]2[C@H]3[C@H](O)[C@H](O)CC(=NOCc4ccccc4)[C@H]3CC[C@H]2C(=O)N1Cc1ccccc1 0.983
CO[C@H]1COC(=O)CC=C[C@H](C)[C@H](OC)COC(=O)[C@@H](C)COC(=O)CC=C[C@@H]1C -0.882 and -1.16
CN1C(=O)C2CC=C([C@H]3Oc4ccccc4S(=O)(=O)N4CCC[C@@H]34)CC2C1=O (stereo partly drawn) 0.156 and 0.737
C[C@@H](ON=C1[C@H]2CCn3c(=O)n(-c4ccccc4)c(=O)n3[C@H]2[C@H](O)[C@@H]2O[C@H]12)c1cn([C@H](CO)Cc2ccccc2)nn1 -0.116
CCOC(=O)C[C@H]1[C@H](OC(=O)c2ccccc2-c2ccccc2)[C@@H](NC(=O)Cc2ccc(OC)cc2)c2cc(OCCCO)ccc2N1C(=O)c1ccc2ccccc2n1 -0.391 and -0.85
CCOC(=O)[C@H](CC(C)C)NC(=O)CCC1CC(OC(=O)NCc2cccc3ccccc23)CC2(CCCC(COC(=O)NCc3ccccc3)O2)O1 (stereo partly drawn) 0.529
Cc1ccc(S(=O)(=O)N[C@@H]2COC(=O)CC=C[C@@H](C)[C@@H]3C=C[C@H](O)[C@@H](COC(=O)CC=C[C@H]2C)O3)cc1 -0.92 and 1.02
CO[C@@H]1COC(=O)[C@H](Cc2ccccc2)NC(=O)CC=C[C@@H](C)[C@H](OC)COC(=O)[C@@H](C)NC(=O)CC=C[C@H]1C -0.554 and -1.49
